# The list is not random: actives were taken first. Their share in the collection is about 2.4%.
# FEN1 inh – human FEN1 inhibition | hit rate 0.35% among 390,000 | AID 588795 | Potency, µM (doses to about 114 µM), inactives show at the top dose activity change, negative = inhibition, usual class: inhibitors | Recombinant FEN1 flap cleavage, fluorescence, 15 min; further: potency means the concentration at half of the fitted maximal effect; on the % scale 0 is the no-effect control and ±100 the full control effect; nearly all actives have a fitted effect of over 65% in size
# Target sequence (P39748 whole entry, looked up): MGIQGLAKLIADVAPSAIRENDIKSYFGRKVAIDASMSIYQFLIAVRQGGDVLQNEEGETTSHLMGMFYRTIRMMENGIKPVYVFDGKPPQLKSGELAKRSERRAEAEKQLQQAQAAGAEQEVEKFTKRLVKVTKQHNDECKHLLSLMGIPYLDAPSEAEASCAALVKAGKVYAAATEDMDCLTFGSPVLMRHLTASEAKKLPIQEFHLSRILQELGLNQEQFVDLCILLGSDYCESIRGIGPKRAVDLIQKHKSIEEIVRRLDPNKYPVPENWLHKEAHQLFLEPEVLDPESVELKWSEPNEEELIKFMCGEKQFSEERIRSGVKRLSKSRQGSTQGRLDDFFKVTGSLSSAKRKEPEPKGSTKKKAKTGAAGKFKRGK
#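 Concentration–response screening of FEN1 (10 nM): 15 min compound preincubation at room temperature, reaction started with 50 nM substrate and read at 0 and 15 min. Corrected, normalized data were fitted by a four-parameter Hill equation.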
# POLB inh – DNA polymerase beta (human) inhibition; P06746; Pol beta primer extension/strand displacement, fluorescence kinetic; Potency, µM (titrated, usually from 114 µM), inactives show at the top dose activity change, negative = inhibition, most hits filed as inhibitors; hit rate 1.3% among 340,000; AID 485314; further: potency means the concentration at half of the fitted maximal effect; on the % scale 0 is the no-effect control and ±100 the full control effect
#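 Pol beta (10 nM) was preincubated with compound for 15 min at room temperature. The reaction was then started with 50 nM substrate and read immediately and after a further 10 min at room temperature.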
# Pol eta inh-1 – blocks human DNA polymerase eta activity; Q9Y253; recombinant Pol eta, fluorescent DNA replication assay; Potency, µM (top dose mostly 114 µM), for inactives: at the highest dose activity change, negative = inhibition, actives largely listed as inhibitors; hit rate 1.2% among 390,000; further: potency means the concentration at half of the fitted maximal effect; on the % scale 0 is the no-effect control and ±100 the full control effect
#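 Fluorescent replication assay: 50 nM final substrate added after a 15 min room-temperature compound preincubation with 10 nM enzyme. Signal taken at 0 min and again at 10 min.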
# Pol kappa inh-1 – inhibitors of human DNA polymerase kappa; Q9UBT6; purified Pol kappa, fluorescent DNA synthesis assay, 10 min; Potency, µM (titrated, usually from 107 µM), without a hit: at the highest dose activity, negative = inhibition, usual class: inhibitors; hit rate 0.53% among 400,000; AID 588579; further: potency means the concentration at half of the fitted maximal effect; on the % scale 0 is the no-effect control and ±100 the full control effect
#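 Inhibition of 10 nM Pol kappa is measured by a fluorescent read-out at 0 and 10 min following addition of 50 nM substrate (final), with a 15-min room-temperature compound preincubation.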
# Pol iota inh – inhibitors of human DNA polymerase iota. Potency, µM (series often up to 115 µM), without a hit: at the top dose activity, negative = inhibition, hits mostly inhibitors. Q9UNA4. AID 588590. hit rate 1% among 390,000. Pol iota fluorescent replication assay, 10 min; further: potency means the concentration at half of the fitted maximal effect
#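 Fluorescent replication assay read twice, at 0 min and 10 min after adding 50 nM (final) substrate. Enzyme (10 nM) and compounds were first incubated 15 min at room temperature; enzyme-free buffer wells were negative controls.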
# WRN inhibitor – WRN helicase (human) inhibition | AID 651768 | Q14191 | Potency, µM (top dose mostly 114 µM), for the others: top-dose activity change, negative = inhibition, hits mostly inhibitors | WRN helicase unwinding, fluorescent forked duplex, kinetic | hit rate 0.46% among 360,000; further: potency means the concentration at half of the fitted maximal effect; on the % scale 0 is the no-effect control and ±100 the full control effect; nearly all actives have a fitted effect of over 55% in size
#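 Enzyme (20 nM final) and test compound sit together 15 min at room temperature before substrate addition. Substrate is a single-forked duplex oligonucleotide (100 nM) labelled with fluorophore and quencher, with 2 mM ATP; helicase unwinding raises red fluorescence, read kinetically.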
# GALK inh confirm – galactokinase (human) inhibition, confirmation; shares compounds with Pol eta inh-1; hit rate 70% among 150; purified GALK, Kinase-Glo ATP depletion luminescence; Potency, µM (highest dose often 115 µM), for the others: at the top dose activity, negative = inhibition, actives largely listed as inhibitors
# Redox cycling – counter-screen for GALK inhibitors: redox cycling H2O2 generation; shares compounds with Pol eta inh-1; Phenol red-HRP H2O2 redox cycling, absorbance 600 nm; Potency, µM (top dose mostly 115 µM), inactives show top-dose activity change, negative = H2O2 signal, hits mostly inhibitors; hit rate 40% among 150
# HEK293 tox – counter-screen for GALK inhibitors: HEK293 cell cytotoxicity; HEK-293 viability, ATP luminescence (CellTiter-Glo), 24/48 h; Potency, µM (highest dose often 46.1 µM), for inactives: top-dose activity change, negative = cytotoxicity, most hits filed as inhibitors; shares compounds with Pol eta inh-1; hit rate 10% among 170; further: potency means the concentration at half of the fitted maximal effect; on the % scale 0 is the no-effect control and ±100 the full control effect
# Pol kappa inh-2 – confirmation of human DNA polymerase kappa inhibitors. shares compounds with Pol eta inh-1. purified Pol-kappa, fluorescent strand-displacement substrate. Potency, µM, hits mostly inhibitors. hit rate 76% among 920. AID 720501; further: potency means the concentration at half of the fitted maximal effect
# Pol eta inh-2 – confirmation of human DNA polymerase eta inhibitors. shares compounds with Pol eta inh-1. Pol eta primer extension, TAMRA/BHQ fluorescence, 10 min. Potency, µM, actives largely listed as inhibitors. hit rate 64% among 2,600. AID 720502; further: potency means the concentration at half of the fitted maximal effect
# Starred values were filed as active, the others as inactive; ? = inconclusive; . = not tested or not shown; [ ] = another dose, or the depositor's remark. The call rests on the fitted dose curve; in most records, active means well fitted curve in the direction sought with a large enough effect; inconclusive means small, poorly fitted or top-dose-only effect, or another doubt; inactive means no such curve, though single readings can be large; an effect the other way counts as inactive or inconclusive.
SMILES,FEN1 inh,POLB inh,Pol eta inh-1,Pol kappa inh-1,Pol iota inh,WRN inhibitor,Pol eta inh-2,others
O=C(CSc1ncn(-c2ccccc2)n1)Nc1nc2c(s1)CCCC2,-16%,32µM*,50µM*,0%,25µM*,-26%[57.1 µM],?,
O=C(O)c1ccc2nc(-c3cc4cc(F)ccc4oc3=O)[nH]c2c1,-7%,35µM*,35µM*,5%[60.1 µM],?,.,60*,
CCc1ccccc1N(CC)C(=O)Cn1nc(Cc2ccncc2)c2ccccc2c1=O,-13%,40%,-3%,-5%,19%,.,.,
Cc1oc(-c2ccccc2F)nc1CS(=O)(=O)CC(=O)N1CCN(c2ccc(Cl)cc2)CC1,-5%,1%,-16%,-19%,4%,.,.,
c1csc(Cc2nn3c(-c4n[nH]c5c4CCC5)nnc3s2)c1,-5%,28µM*,11µM*,-33%,?,-36%,?,
Cc1c(C(=O)O)sc2nc3n(c(=O)c12)CCC3,-8%,18µM*,7.9µM*,?,11µM*,-30%,60*,
CC(=O)c1cc(-c2ccc(F)cc2)n(CCC(=O)NCc2ccc(C)cc2)c1C,-7%,8%,3%,-9%[60.1 µM],5%,.,.,
Cc1ccc(C)n1-c1cccc(-c2nn[nH]n2)c1,.,.,.,.,.,.,?,
COc1ccc(Cl)cc1NC(=O)c1c(NCc2ccc(C)o2)sc2c1CCCCC2,-18%,-2%,?,-7%[60.1 µM],?,.,?,Pol kappa inh-2=?
CCCCN(CCCC)c1ccc(Cn2ccc3ccccc32)cc1,-3%,.,.,-2%,37%,.,.,
COCCNC(=O)Cn1nc(C)c2c(C)n(-c3ccc(C)cc3)nc2c1=O,33%,6%,-18%,0%,22%,.,.,
O=C(O)c1cccc(O)c1O,16%,.,-23%,-2%,6%,-2%,.,
Cc1ccc(S(=O)(=O)Nc2cccc(-c3ccc(N4CCC(C)CC4)nn3)c2)s1,3%,2%,-14%,-21%[60.1 µM],5%,.,.,
COc1cc(OC)c(NC(=O)CCc2nc(C3=CCN(Cc4cccc(Cl)c4)CC3)no2)cc1Cl,-20%,3%,-3%,-14%[60.1 µM],-11%,.,.,
O=Nc1c(O)ccc2cc(S(=O)(=O)O)ccc12,?,.,14µM*,?,18µM*,-7%[11.6 µM],30*,Pol kappa inh-2=17*
COc1cc(NC(=O)c2nn(-c3ccc(F)cc3)c(=O)n(C)c2=O)cc(OC)c1OC,-9%,34%,-4%,-9%[60.1 µM],0%,.,.,
COCCCN(C(=O)c1cc(-c2ccco2)nc2ccccc12)c1c(N)n(Cc2ccccc2)c(=O)[nH]c1=O,-7%,.,25µM*,?,40µM*,-28%,?,
O=C(COc1ccccc1/C=C\c1[nH]c(=O)[nH]c(=O)c1[N+](=O)[O-])Nc1ccccc1,-14%,9%,22µM*,-18%,20µM*,-6%[11.6 µM],76*,GALK inh confirm=38µM*;Redox cycling=-11%;HEK293 tox=-5%
O=C(Nc1ccc(O)cc1)c1ccc2c(c1)C(=O)N(Cc1ccco1)C2=O,-17%,1%,14µM*,-28%,?,?,67*,
O=C(O)c1ccc(-n2c(-c3cc(-c4ccco4)[nH]n3)n[nH]c2=S)cc1,3%,?,10µM*,?,?,?,30*,
Cc1ccc(S(=O)(=O)/N=C2/NC(=O)/C(=C/c3cc([N+](=O)[O-])ccc3O)S2)cc1,?,-4%,28µM*,?,28µM*,?,.,Pol kappa inh-2=?
CC(=O)c1ccc(S(=O)(=O)Nc2ccc(C(=O)NCC(c3ccco3)N3CCCC3)cc2)cc1 (centres undefined),.,.,20µM*,.,.,-1%[11.6 µM],?,Pol kappa inh-2=?
COc1cccc(N=c2oc3ccccc3cc2-c2nc3ccccc3[nH]2)c1,15%,1%,-1%,-10%,?,8%,.,
O=C(CCCCn1c(=O)c2ccccc2n(CC(=O)Nc2ccc(F)cc2F)c1=O)NCc1ccccc1Cl,25%,2%,4%,1%,0%,.,.,
Cc1cccc(NC(=O)/C(=C\c2ccc([N+](=O)[O-])o2)NC(=O)c2ccc(Cl)cc2)c1,3%,10µM*,10µM*,?,?,-7%[11.6 µM],?,
SMILES,FEN1 inh,POLB inh,Pol eta inh-1,Pol kappa inh-1,Pol iota inh,WRN inhibitor,Pol eta inh-2,others
COc1ccc(C2=Nn3c(nnc3-c3ccccc3Cl)SC2)cc1OC1CCCC1,-20%,.,-4%,?,-29%,.,.,Pol kappa inh-2=17*
COc1cc(OC)c(NC(=O)CN(C)S(=O)(=O)c2ccc3[nH]c(=O)oc3c2)cc1Cl,-23%,?,22µM*,?,-5%,-7%,?,Pol kappa inh-2=42*
CCOC(=O)c1ccc(/C=C2/C=C(c3ccccc3)N(c3ccc(Cl)c(C(=O)O)c3)C2=O)cc1,-22%,32µM*,20µM*,-17%,?,50µM*,60*,Pol kappa inh-2=?
COc1cccc(CN(C(=O)c2ccco2)C2CCS(=O)(=O)C2)c1 (centres undefined),20%,-3%,5%,-9%,21%,-10%,.,
O=C1NC(=O)/C(=C/c2ccco2)N1,0%,.,-9%,3%,50%,.,.,
CCOC(=O)N1CCN(C(=O)Cn2ncc3ccccc32)CC1,-17%,20µM*,?,?,?,-20%[57.1 µM],?,

# Source: PubChem BioAssay
